This note sets out measurements from PubChem BioAssay (Tox21).

Results filed as inconclusive are left out. A number with no mark means an inactive call. Unless noted, calls come from the whole dose curve; as a rule, active = well fitted cell-killing curve with a large enough effect in the repeat runs; inconclusive = weak or mixed curves, or effect the other way; inactive = no such curve, though single readings can be large or run the other way.
% is set by controls: 0 for no effect and ±100 for the full control effect.

Chain of Peroxisome proliferator-activated receptor delta (Homo sapiens) (Q03181 whole entry, looked up): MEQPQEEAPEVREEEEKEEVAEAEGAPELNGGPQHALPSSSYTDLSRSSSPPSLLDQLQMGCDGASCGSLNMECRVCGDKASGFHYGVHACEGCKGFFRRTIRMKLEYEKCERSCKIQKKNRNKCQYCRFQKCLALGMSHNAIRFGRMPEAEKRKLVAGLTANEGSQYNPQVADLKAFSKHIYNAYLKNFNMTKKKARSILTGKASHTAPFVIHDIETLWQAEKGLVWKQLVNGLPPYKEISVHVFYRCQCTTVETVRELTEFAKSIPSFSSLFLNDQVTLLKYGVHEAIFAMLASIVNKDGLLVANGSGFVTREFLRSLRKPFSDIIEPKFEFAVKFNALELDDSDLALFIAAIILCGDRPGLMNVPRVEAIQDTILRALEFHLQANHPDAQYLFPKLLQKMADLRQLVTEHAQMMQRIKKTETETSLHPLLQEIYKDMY

For one assay, the target named is Peroxisome proliferator-activated receptor delta (Homo sapiens) (UniProt Q03181). In words: qHTS assay to identify small molecule antagonists of the peroxisome proliferator-activated receptor delta (PPARd) signaling pathway (AID 743215; active = well fitted inhibition curve with a large enough effect in the signal ratio in the repeat runs, not every such curve was filed as active; the % refers to the signal ratio;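 note: cells stimulated with agonist L165041 at 300 nM final during compound exposure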). The note with it: HEK293H PPARd-UAS-bla, beta-lactamase FRET ratio, antagonist, 17 h; series mostly up to 62 µM; ratio activity, negative = inhibition: at the top concentration. Put shortly:
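PPARd-bla HEK293H cells (UAS-bla reporter) preincubated 5 h, then given compound plus 300 nM final L165041 agonist for 17 h at 37 C. Beta-lactamase activity read by LiveBLAzer B/G FRET substrate fluorescence after 2 h at room temperature.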
Background: Quantitative high-throughput screening tests each substance at several concentrations.
`C=C[C@@H](C)CCC=C(C)C`: the “ratio activity, negative = inhibition” value was 12.9%.
With `CN[C@@H]1[C@@H](O)[C@@H](O[C@@H]2[C@H](O)[C@H](O[C@H]3OC(CN)=CC[C@H]3N)[C@@H](N)C[C@H]2N)OCC1(C)O` (stereo partly drawn), the “ratio activity, negative = inhibition” value was 5.64%.
Still for that read-out and setting: with `CCc1nccnc1C` the figure was 7.38%; with `CCCCOC(=O)C(=O)OCCCC`, 8.38%; with `CC(C)COC(=O)CCCCC(=O)OCC(C)C`, -1.06%.
`Cc1cc(O)c2c(c1)C(=O)c1cccc(O)c1C2=O`: the “ratio activity, negative = inhibition” value is 2.39%.
The same measure, in the same setting: with `O=CN1CCOCC1` the figure was -4.2%; with `Cc1ccccc1OCC1CO1` (stereo not drawn), 5.58% [at 80.4 µM]; with `CC1=CC[C@H](CC=O)C1(C)C`, -2.33%.
Consider `COc1cccc2sc(N)nc12`, for which the “ratio activity, negative = inhibition” value is 5.2% [at 80.4 µM].
Still for that read-out and setting: with `CN(C)CCCNCCC#N` the figure was -5.37%.
Consider `C=CCOC(=O)c1ccc(C(=O)OCC=C)c(C(=O)OCC=C)c1`, for which the “ratio activity, negative = inhibition” value was 21.5%.
On to `Nc1ccc(/C=C/c2ccc(N)cc2S(=O)(=O)O)c(S(=O)(=O)O)c1`, for which the ratio activity, negative = inhibition was -1.73% [at 0.575 µM].
Turning to `CC(Cl)COP(=O)(OCC(C)Cl)OCC(C)Cl` (stereo not drawn), the “ratio activity, negative = inhibition” value is 7.93%.
The same measure, in the same setting: with `CCNC(=O)NCCCOc1cccc(CN2CCCCC2)c1` the figure was -2.87%; with `O=C(c1ccc2c(c1)C(=O)OC2=O)c1ccc2c(c1)C(=O)OC2=O`, -5.1%.
Same read-out and setting: with `CCC1COC(=O)O1` (stereo not drawn) the figure was 3.4%; with `Cc1ccccc1C`, 3.02% [at 80.4 µM].

The next assay deals with Bile acid receptor (Homo sapiens) (UniProt Q96RI1). The experiment in a line: qHTS assay to identify small molecule antagonists of the farnesoid-X-receptor (FXR) signaling pathway (AID 743217; active = well fitted inhibition curve with a large enough effect in the signal ratio in the repeat runs, not every such curve was filed as active; the % refers to the signal ratio). The note with it: HEK293T FXR-UAS-bla, beta-lactamase ratio, CDCA-stimulated, 16 h; series mostly up to 62.6 µM; activity change, negative = inhibition: at the top concentration. In a few lines: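 FXR-UAS-bla HEK 293T cells (beta-lactamase reporter) given compound plus chenodeoxycholic acid (50 uM final), 16 h at 37C. LiveBLAzer B/G FRET substrate added for 2 h at room temperature; fluorescence read.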
Chain of Bile acid receptor (Homo sapiens) (Q96RI1 whole entry, looked up): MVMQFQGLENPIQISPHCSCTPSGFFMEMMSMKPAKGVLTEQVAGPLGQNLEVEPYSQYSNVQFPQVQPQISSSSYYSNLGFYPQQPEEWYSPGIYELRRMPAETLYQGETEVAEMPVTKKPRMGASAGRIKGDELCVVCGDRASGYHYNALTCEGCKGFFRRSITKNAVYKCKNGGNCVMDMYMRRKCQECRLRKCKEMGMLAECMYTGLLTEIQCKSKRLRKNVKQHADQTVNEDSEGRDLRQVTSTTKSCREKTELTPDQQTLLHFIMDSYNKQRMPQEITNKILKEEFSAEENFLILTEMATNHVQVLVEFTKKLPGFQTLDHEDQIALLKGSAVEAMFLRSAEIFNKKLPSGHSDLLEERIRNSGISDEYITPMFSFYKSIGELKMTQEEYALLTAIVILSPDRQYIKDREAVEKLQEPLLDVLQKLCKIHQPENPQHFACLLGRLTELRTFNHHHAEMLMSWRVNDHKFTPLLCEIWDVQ
Consider `CCC(=O)c1ccc(O)cc1`, for which the “activity change, negative = inhibition” value was 1.68%.
The same measure, in the same setting: with `CCc1nccnc1C` the figure was 0.31%; with `CCCCOC(=O)C(=O)OCCCC`, -0.488%.
Same read-out and setting: with `CC(C)COC(=O)CCCCC(=O)OCC(C)C` the figure was 1.46%.
Take `Cc1cc(O)c2c(c1)C(=O)c1cccc(O)c1C2=O`: the “activity change, negative = inhibition” value was 9.71%.
On the same count and under the same terms, with `C[C@H](CCC(=O)NCC(=O)O)[C@H]1CC[C@H]2[C@@H]3[C@H](O)C[C@@H]4C[C@H](O)CC[C@]4(C)[C@H]3C[C@H](O)[C@]12C` the figure was 1.39%; with `O=C1NC2NC(=O)NC2N1` (stereo not drawn), 1.51%.
On the same count and under the same terms, with `Cc1ccccc1OCC1CO1` (stereo not drawn) the figure was 0.354% [at 81.1 µM].
For `Cc1cccc(Nc2ccncc2S(=O)(=O)NC(=O)NC(C)C)c1`, the “activity change, negative = inhibition” value was 7.43%.
On the same count and under the same terms, with `CC1=CC[C@H](CC=O)C1(C)C` the figure was 0.277%; with `NS(=O)(=O)c1cc2c(cc1Cl)NC(CC1CCCC1)NS2(=O)=O` (stereo not drawn), 10.2%; with `COc1cccc2sc(N)nc12`, 0.367% [at 81.1 µM].
The same measure, in the same setting: with `Nc1ccc(/C=C/c2ccc(N)cc2S(=O)(=O)O)c(S(=O)(=O)O)c1` the figure was 3.76% [at 0.55 µM].
The same measure, in the same setting: with `Cc1ncc([N+](=O)[O-])n1CC(O)CCl` (stereo not drawn) the figure was -0.88%; with `COCCOCCOCCOC`, 2.9%; with `O=C(c1ccc2c(c1)C(=O)OC2=O)c1ccc2c(c1)C(=O)OC2=O`, -1.06%.
With `NC(=O)NC(=O)Cc1ccccc1`, the “activity change, negative = inhibition” value is 0.774%.
On to `CCOC(=O)CC(CC(=O)OCC)(OC(C)=O)C(=O)OCC`, for which the “activity change, negative = inhibition” value was -4.58%.
Still for that read-out and setting: with `CCC1COC(=O)O1` (stereo not drawn) the figure was 5.27%.
On the same count and under the same terms, with `NC(=O)NNC(N)=O` the figure was -0.324%.

Tested on in the next assay: not listed separately
The experiment in a line: qHTS assay to identify small molecule agonists of the farnesoid-X-receptor (FXR) signaling pathway - cell viability counter screen (AID 743218). Note: nearly all actives have a fitted effect of over 45% in size. The note with it: FXR-bla HEK293T viability, CellTiter-Glo luminescence, 16 h; series mostly up to 62.6 µM; viability change, negative = cytotoxic: at the top concentration. Put shortly:
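FXR-UAS-bla HEK 293T cells exposed to compounds for 16 h at 37C. Cytotoxicity read in the same wells by CellTiter-Glo luminescence after 30 min at room temperature, following the beta-lactamase FRET read.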
As to `CCC(=O)c1ccc(O)cc1`, the “viability change, negative = cytotoxic” value is 0.739%.
Still for that read-out and setting: with `CN[C@@H]1[C@@H](O)[C@@H](O[C@@H]2[C@H](O)[C@H](O[C@H]3OC(CN)=CC[C@H]3N)[C@@H](N)C[C@H]2N)OCC1(C)O` (stereo partly drawn) the figure was -11.9%; with `CCc1nccnc1C`, -23.2%.
As for `CCCCOC(=O)C(=O)OCCCC`, the “viability change, negative = cytotoxic” value is 3.38%.
As to `Cc1cc(O)c2c(c1)C(=O)c1cccc(O)c1C2=O`, the “viability change, negative = cytotoxic” value was -23.9%.
On to `O=CN1CCOCC1`, for which the “viability change, negative = cytotoxic” value was -15.9%.
Still for that read-out and setting: with `OCCCCCCCl` the figure was -7.47% [at 81.1 µM].
For the molecule `C[C@H](CCC(=O)NCC(=O)O)[C@H]1CC[C@H]2[C@@H]3[C@H](O)C[C@@H]4C[C@H](O)CC[C@]4(C)[C@H]3C[C@H](O)[C@]12C`, the “viability change, negative = cytotoxic” value is -6.02%.
Turning to `O=C1NC2NC(=O)NC2N1` (stereo not drawn), the “viability change, negative = cytotoxic” value was 12.3%.
The same measure, in the same setting: with `CCOC(=O)CCc1ccccc1` the figure was 1.88%; with `Cc1ccccc1OCC1CO1` (stereo not drawn), 5.91% [at 81.1 µM].
On the same count and under the same terms, with `O=c1[nH]c(=O)c2[nH]c(=O)[nH]c2[nH]1` the figure was 18.5% [at 13.2 µM].
As to `CC1=CC[C@H](CC=O)C1(C)C`, the “viability change, negative = cytotoxic” value is -4.43%.
Consider `OC(CCN1CCCCC1)(c1ccccc1)c1ccccc1`, for which the “viability change, negative = cytotoxic” value was -8.65%.
`NS(=O)(=O)c1cc2c(cc1Cl)NC(CC1CCCC1)NS2(=O)=O` (stereo not drawn): the “viability change, negative = cytotoxic” value was 1.06%.
For `COc1cccc2sc(N)nc12`, the “viability change, negative = cytotoxic” value was -24.2% [at 81.1 µM].
As to `CN(C)CCCNCCC#N`, the “viability change, negative = cytotoxic” value was 17.8%.
`C=CCOC(=O)c1ccc(C(=O)OCC=C)c(C(=O)OCC=C)c1`: the “viability change, negative = cytotoxic” value is 14%.
Consider `Nc1ccc(/C=C/c2ccc(N)cc2S(=O)(=O)O)c(S(=O)(=O)O)c1`, for which the viability change, negative = cytotoxic was 14.9% [at 0.55 µM].
Consider `Cc1ncc([N+](=O)[O-])n1CC(O)CCl` (stereo not drawn), for which the “viability change, negative = cytotoxic” value is 0.434%.
Still for that read-out and setting: with `COCCOCCOCCOC` the figure was 8.48%.
Regarding `CCCCC/C=C/CC(=O)OC`, the “viability change, negative = cytotoxic” value was 0.923%.
On the same count and under the same terms, with `O=C(c1ccc2c(c1)C(=O)OC2=O)c1ccc2c(c1)C(=O)OC2=O` the figure was -11.3%.
`CCOC(=O)CC(CC(=O)OCC)(OC(C)=O)C(=O)OCC`: the “viability change, negative = cytotoxic” value was 1.98%.
The same measure, in the same setting: with `CCC1COC(=O)O1` (stereo not drawn) the figure was 5.77%; with `COCC(=O)Nc1c(I)c(C(=O)NCC(O)CO)c(I)c(C(=O)N(C)CC(O)CO)c1I` (stereo not drawn), 16.8%; with `CCS(=O)(=O)CCn1c([N+](=O)[O-])cnc1C`, -5.88%.
On the same count and under the same terms, with `NC(=O)NNC(N)=O` the figure was 11.7%; with `Cc1ccccc1C`, 18.7% [at 81.1 µM].

The next assay addresses Bile acid receptor (Homo sapiens) (UniProt Q96RI1). The experiment in a line: qHTS assay to identify small molecule agonists of the farnesoid-X-receptor (FXR) signaling pathway (AID 743220; active = well fitted activation curve with a large enough effect in the signal ratio in the repeat runs, not every such curve was filed as active; the % refers to the signal ratio). The note with it: HEK293T FXR-UAS-bla, beta-lactamase FRET ratio, 16 h; series mostly up to 62.6 µM; activation: at the top concentration. Put shortly:
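Beta-lactamase reporter under UAS control in GeneBLAzer FXR HEK 293T cells (5000/well) measured with LiveBLAzer FRET substrate after 2 h at room temperature. Compound exposure lasted 16 h at 37C.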
As for `CCC(=O)c1ccc(O)cc1`, the “activation” value was -0.792%.
Regarding `CCc1nccnc1C`, the “activation” value was -1.05%.
The same measure, in the same setting: with `CCCCOC(=O)C(=O)OCCCC` the figure was -2.41%.
On to `CC(C)COC(=O)CCCCC(=O)OCC(C)C`, for which the “activation” value is 0.55%.
With `Cc1cc(O)c2c(c1)C(=O)c1cccc(O)c1C2=O`, the “activation” value is 0.186%.
Still for that read-out and setting: with `C[C@H](CCC(=O)NCC(=O)O)[C@H]1CC[C@H]2[C@@H]3[C@H](O)C[C@@H]4C[C@H](O)CC[C@]4(C)[C@H]3C[C@H](O)[C@]12C` the figure was -0.434%.
Still for that read-out and setting: with `O=C1NC2NC(=O)NC2N1` (stereo not drawn) the figure was 2.08%; with `CCOC(=O)CCc1ccccc1`, -0.978%; with `Cc1ccccc1OCC1CO1` (stereo not drawn), -0.283% [at 81.1 µM].
Still for that read-out and setting: with `Cc1cccc(Nc2ccncc2S(=O)(=O)NC(=O)NC(C)C)c1` the figure was -1.77%; with `CC1=CC[C@H](CC=O)C1(C)C`, -0.328%.
As for `NS(=O)(=O)c1cc2c(cc1Cl)NC(CC1CCCC1)NS2(=O)=O` (stereo not drawn), the “activation” value is -1.07%.
Consider `COc1cccc2sc(N)nc12`, for which the “activation” value is 4.68% [at 81.1 µM].
Still for that read-out and setting: with `CCC(O)C(C)(C)C` (stereo not drawn) the figure was 3.93% [at 81.1 µM].
Same read-out and setting: with `Nc1ccc(/C=C/c2ccc(N)cc2S(=O)(=O)O)c(S(=O)(=O)O)c1` the figure was 1.54% [at 0.55 µM].
The same measure, in the same setting: with `Cc1ncc([N+](=O)[O-])n1CC(O)CCl` (stereo not drawn) the figure was -1.18%; with `COCCOCCOCCOC`, -0.426%; with `O=C(c1ccc2c(c1)C(=O)OC2=O)c1ccc2c(c1)C(=O)OC2=O`, 0.429%.
With `NC(=O)NC(=O)Cc1ccccc1`, the “activation” value is -3.09%.
For `CCC1COC(=O)O1` (stereo not drawn), the “activation” value was -0.0855%.
Still for that read-out and setting: with `NC(=O)NNC(N)=O` the figure was -2.28%.
